PubChem BioAssay (Tox21)
Where “and” joins values, the source holds several entries; their conditions need not be identical. Equal entries are not always repeated. Inconclusive results are not listed. Where a call stands in place of a potency, no number is given. Calls of active or inactive are those of the source. Calls follow the shape of the dose curve; as a rule, active = well fitted curve in the direction sought with a large enough effect in the repeat runs; inconclusive = weak or mixed curves; inactive = no such curve, though single readings can be large; an effect the other way counts as inactive or inconclusive.

What was measured:
[1] = molecular target: Cytochrome P450 2C19 (Homo sapiens) (UniProt P33261); test: Cytochrome P450 Family 2 Subfamily C Member 19 (CYP2C19) small molecule antagonists: luciferase reporter qHTS assay (AID 1671197); conditions: P450-Glo CYP2C19 enzyme, luciferin luminescence, 1 h; series mostly up to 52.9 µM; also: nearly all actives have a fitted effect of over 65% in size
Procedure, shortened: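 First, compounds are pinned into enzyme-substrate mix and held 10 min at room temperature. Second, NADPH regeneration solution is added and plates incubate 1 h at 37C. Third, detection reagent is added and luminescence read after 20 min.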

[2] = molecular target: Voltage-gated inwardly rectifying potassium channel KCNH2 (Homo sapiens) (UniProt Q12809); test: Human Ether-a-go-go-Related Gene (hERG) channel small molecule antagonists: fluorescence cell-based qHTS assay (AID 1671200); conditions: hERG-U2OS cells, FluxOR thallium flux fluorescence; series mostly up to 76.8 µM; also: nearly all actives have a fitted effect of over 50% in size;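 as to activity change, negative = inhibition: hERG-expressing U2OS cells given a thallium stimulus after FluxOR II dye loading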
Procedure, shortened: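 Read-out: thallium influx as a surrogate for potassium, tracked as fluorescence (480 nm ex/540 nm em) every second for 2 min after Stimulus Buffer addition in dye-loaded hERG-U2OS cells.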

[3] = molecular target: Cytochrome P450 3A4 (Homo sapiens) (UniProt P08684); test: Cytochrome P450 Family 3 Subfamily A Member 4 (CYP3A4) small molecule antagonists: luciferase reporter qHTS assay (AID 1671201); conditions: P450-Glo CYP3A4 enzyme, luciferin luminescence, 1 h; series mostly up to 115 µM; also: nearly all actives have a fitted effect of over 50% in size
Procedure, shortened: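 Luminescent readout (RLU) proportional to CYP3A4 activity, from luciferin generated off a proluciferin substrate. Enzyme–substrate mix plus compound 10 min at room temp, NADPH regeneration 1 h, detection reagent 20 min.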

[4] = molecular target: Cytochrome P450 1A2 (Homo sapiens) (UniProt P05177); test: Cytochrome P450 Family 1 Subfamily A Member 2 (CYP1A2) small molecule antagonists: luciferase reporter qHTS assay (AID 1671199); conditions: P450-Glo CYP1A2 enzyme, luciferin luminescence, 1 h; series mostly up to 53 µM; also: nearly all actives have a fitted effect of over 50% in size
Procedure, shortened: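 Steps: enzyme-substrate mix dispensed; test compounds and furafylline control pinned in; 10 min room temperature; NADPH regeneration solution added, 1 h; reaction stopped with luciferin detection reagent; luminescence read after 20 min.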

[5] = molecular target: Cytochrome P450 2C9 (Homo sapiens) (UniProt P11712); test: Cytochrome P450 Family 2 Subfamily C Member 9 (CYP2C9) small molecule antagonists: luciferase reporter qHTS assay (AID 1671198); conditions: P450-Glo CYP2C9 enzyme assay, luciferin luminescence; series mostly up to 53 µM; also: nearly all actives have a fitted effect of over 50% in size
Procedure, shortened: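 CYP2C9 activity was measured with a P450-Glo proluciferin substrate. Enzyme–substrate mix was held with compound for 10 min at room temperature, then NADPH regeneration solution was added for 1 h at 37C. Luciferin product was read as luminescence.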
Potency is read from the fitted curve at half-maximal effect.

Chain of Cytochrome P450 1A2 (Homo sapiens) (P05177 whole entry, looked up): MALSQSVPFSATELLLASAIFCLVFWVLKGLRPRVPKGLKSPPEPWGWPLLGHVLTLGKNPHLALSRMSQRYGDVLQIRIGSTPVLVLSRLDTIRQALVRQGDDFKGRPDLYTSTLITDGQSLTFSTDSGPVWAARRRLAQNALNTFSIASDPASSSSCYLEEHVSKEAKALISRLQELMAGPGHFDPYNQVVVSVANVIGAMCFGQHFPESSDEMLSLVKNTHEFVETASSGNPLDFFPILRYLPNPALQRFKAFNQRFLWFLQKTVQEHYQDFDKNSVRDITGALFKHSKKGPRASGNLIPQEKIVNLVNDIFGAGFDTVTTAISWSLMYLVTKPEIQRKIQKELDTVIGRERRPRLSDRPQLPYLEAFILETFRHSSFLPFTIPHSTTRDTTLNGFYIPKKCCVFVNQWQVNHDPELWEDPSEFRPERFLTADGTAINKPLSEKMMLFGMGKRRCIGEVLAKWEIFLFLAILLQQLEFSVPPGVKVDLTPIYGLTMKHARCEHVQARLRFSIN
Chain of Voltage-gated inwardly rectifying potassium channel KCNH2 (Homo sapiens) (Q12809 whole entry, looked up): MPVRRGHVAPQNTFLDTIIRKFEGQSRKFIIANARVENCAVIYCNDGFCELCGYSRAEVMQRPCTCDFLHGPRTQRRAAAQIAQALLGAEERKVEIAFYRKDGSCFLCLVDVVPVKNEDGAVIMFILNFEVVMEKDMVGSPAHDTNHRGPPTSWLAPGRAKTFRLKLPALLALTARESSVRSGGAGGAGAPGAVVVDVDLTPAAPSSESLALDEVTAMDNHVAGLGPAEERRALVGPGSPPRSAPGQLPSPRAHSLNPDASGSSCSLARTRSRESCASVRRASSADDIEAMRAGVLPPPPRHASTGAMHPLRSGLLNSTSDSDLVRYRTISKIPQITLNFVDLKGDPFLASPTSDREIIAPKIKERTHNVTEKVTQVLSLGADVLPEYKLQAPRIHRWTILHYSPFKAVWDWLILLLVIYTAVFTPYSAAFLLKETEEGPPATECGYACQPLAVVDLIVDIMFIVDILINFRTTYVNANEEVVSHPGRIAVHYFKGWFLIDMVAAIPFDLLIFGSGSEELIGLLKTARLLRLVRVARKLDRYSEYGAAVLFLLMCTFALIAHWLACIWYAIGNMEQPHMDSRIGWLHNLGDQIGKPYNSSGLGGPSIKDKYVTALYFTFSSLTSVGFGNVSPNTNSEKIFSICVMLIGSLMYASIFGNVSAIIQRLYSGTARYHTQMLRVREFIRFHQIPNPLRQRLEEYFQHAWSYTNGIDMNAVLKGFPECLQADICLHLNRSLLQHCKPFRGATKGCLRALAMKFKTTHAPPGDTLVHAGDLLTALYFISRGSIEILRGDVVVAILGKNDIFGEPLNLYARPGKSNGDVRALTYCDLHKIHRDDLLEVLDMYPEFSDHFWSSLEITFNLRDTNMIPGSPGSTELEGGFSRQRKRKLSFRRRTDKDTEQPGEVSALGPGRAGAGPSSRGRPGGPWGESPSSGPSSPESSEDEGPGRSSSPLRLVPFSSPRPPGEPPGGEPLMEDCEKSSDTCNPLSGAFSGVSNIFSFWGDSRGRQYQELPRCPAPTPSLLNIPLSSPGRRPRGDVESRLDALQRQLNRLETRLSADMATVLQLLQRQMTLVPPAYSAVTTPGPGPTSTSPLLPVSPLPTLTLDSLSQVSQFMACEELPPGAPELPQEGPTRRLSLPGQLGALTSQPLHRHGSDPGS
Chain of Cytochrome P450 2C19 (Homo sapiens) (P33261 whole entry, looked up): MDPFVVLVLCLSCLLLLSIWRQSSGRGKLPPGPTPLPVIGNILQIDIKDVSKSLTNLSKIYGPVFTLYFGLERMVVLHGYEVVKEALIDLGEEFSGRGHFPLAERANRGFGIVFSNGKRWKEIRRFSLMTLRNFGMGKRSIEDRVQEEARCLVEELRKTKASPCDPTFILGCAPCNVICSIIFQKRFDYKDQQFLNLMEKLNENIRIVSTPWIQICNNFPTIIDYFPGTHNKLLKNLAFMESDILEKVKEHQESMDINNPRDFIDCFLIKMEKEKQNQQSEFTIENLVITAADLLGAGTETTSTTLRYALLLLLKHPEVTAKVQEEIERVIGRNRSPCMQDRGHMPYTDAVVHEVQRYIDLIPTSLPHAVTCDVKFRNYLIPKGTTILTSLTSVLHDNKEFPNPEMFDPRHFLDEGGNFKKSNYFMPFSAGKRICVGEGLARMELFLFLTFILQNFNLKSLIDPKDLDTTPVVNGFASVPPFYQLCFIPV
Chain of Cytochrome P450 2C9 (Homo sapiens) (P11712 whole entry, looked up): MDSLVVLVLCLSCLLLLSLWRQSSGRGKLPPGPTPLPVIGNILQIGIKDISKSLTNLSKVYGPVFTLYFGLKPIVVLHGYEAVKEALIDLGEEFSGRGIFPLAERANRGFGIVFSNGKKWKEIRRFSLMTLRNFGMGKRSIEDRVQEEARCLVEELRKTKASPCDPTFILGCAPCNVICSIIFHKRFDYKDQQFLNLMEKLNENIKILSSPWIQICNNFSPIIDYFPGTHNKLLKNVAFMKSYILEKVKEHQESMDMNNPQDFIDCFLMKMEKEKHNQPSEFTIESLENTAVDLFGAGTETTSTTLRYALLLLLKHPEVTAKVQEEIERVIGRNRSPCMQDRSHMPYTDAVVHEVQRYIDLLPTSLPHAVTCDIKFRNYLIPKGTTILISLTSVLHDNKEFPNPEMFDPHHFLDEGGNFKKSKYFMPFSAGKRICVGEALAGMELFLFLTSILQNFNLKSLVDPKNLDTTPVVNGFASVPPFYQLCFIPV
Chain of Cytochrome P450 3A4 (Homo sapiens) (P08684 whole entry, looked up): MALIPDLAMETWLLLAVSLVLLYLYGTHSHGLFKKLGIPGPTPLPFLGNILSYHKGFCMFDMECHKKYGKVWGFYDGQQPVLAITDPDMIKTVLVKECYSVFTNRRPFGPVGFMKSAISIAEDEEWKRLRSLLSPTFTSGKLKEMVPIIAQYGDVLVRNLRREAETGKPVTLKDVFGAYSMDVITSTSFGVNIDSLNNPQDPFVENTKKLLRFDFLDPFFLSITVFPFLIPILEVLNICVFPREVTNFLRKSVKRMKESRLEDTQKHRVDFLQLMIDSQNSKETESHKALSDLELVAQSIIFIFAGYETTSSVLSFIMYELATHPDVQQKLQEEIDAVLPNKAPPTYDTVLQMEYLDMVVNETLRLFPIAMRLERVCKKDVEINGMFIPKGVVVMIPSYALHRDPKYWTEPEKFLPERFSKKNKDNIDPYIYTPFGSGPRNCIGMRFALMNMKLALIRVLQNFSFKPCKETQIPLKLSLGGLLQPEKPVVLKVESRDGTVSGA

## O=C(O)c1c(Cl)cccc1Cl
[1]
  Potency: 34.9 µM (active)
[2]
  Potency: inactive
[3]
  Potency: inactive

## CC[C@@]1(O)C(=O)OCc2c1cc1n(c2=O)Cc2c-1nc1ccccc1c2/C=N/OC(C)(C)C
[1]
  Potency: inactive
[4]
  Potency: inactive
[2]
  Potency: inactive

## C=CC(=O)OCC(CO)(COC(=O)C=C)COC(=O)C=C
[1]
  Potency: 25.3 µM (active) and 22.4 µM (active)
[5]
  Potency: 11.3 µM (active) and 11.2 µM (active)
[2]
  Potency: inactive
[3]
  Potency: 1.01 µM (active) and 1.12 µM (active)

## CCCCCCCCNC(C)C(O)c1ccc(SC(C)C)cc1 (stereo unspecified)
[1]
  Potency: 19.5 µM (active)
[5]
  Potency: 30.9 µM (active)
[3]
  Potency: inactive

## Cc1nc(-c2ccc3c(c2)CCN(CCC2CCC(NC(=O)/C=C/c4ccc(F)cc4)CC2)CC3)no1 (stereo unspecified)
[1]
  Potency: inactive
[2]
  Potency: 0.873 µM (active)
[3]
  Potency: inactive

## CC1=C(C(=O)OC(C)C)C(c2cccc([N+](=O)[O-])c2)C(C(=O)OC2CN(C(c3ccccc3)c3ccccc3)C2)=C(N)N1 (stereo unspecified)
[5]
  Potency: 1.38 µM (active)

## CC(C)(C)C(=O)OCOC(=O)C1N2C(=O)CC2S(=O)(=O)C1(C)C (stereo unspecified)
[1]
  Potency: inactive
[4]
  Potency: inactive

## O=[N+]([O-])c1cc(Cl)c(Cl)c(Cl)c1Cl
[1]
  Potency: 39.8 µM (active)
[4]
  Potency: 2.24 µM (active)
[2]
  Potency: inactive
[3]
  Potency: inactive

## CCc1oc2ccccc2c1C(=O)c1cc(Br)c(O)c(Br)c1
[1]
  Potency: inactive
[4]
  Potency: inactive
[2]
  Potency: 10.7 µM (active)

## CS(=O)(=O)CCNCc1ccc(-c2ccc3ncnc(Nc4ccc(OCc5cccc(F)c5)c(Cl)c4)c3c2)o1
[1]
  Potency: 8.71 µM (active)
[4]
  Potency: inactive

## Nc1c2ccccc2nc2ccccc12
[5]
  Potency: inactive

## O=C(O)c1cc(O)c2c(c1)C(=O)c1cccc(O)c1C2=O
[1]
  Potency: inactive
[4]
  Potency: 36.7 µM (active)
[2]
  Potency: inactive
[3]
  Potency: inactive

## O=CC=C(c1ccccc1)c1ccccc1
[1]
  Potency: 18 µM (active)
[5]
  Potency: 20.2 µM (active)
[2]
  Potency: 39.2 µM (active)
[3]
  Potency: inactive

## CCCCCCCCCCCCCCCCCC[N+](C)(C)C
[1]
  Potency: 89.6 µM (active)
[5]
  Potency: 63.5 µM (active)
[3]
  Potency: 71.2 µM (active)

## S=c1[nH]c2ccccc2s1
[1]
  Potency: 11.2 µM (active)
[2]
  Potency: inactive

## CO[Si](CCCNc1ccccc1)(OC)OC
[1]
  Potency: inactive
[4]
  Potency: inactive
[2]
  Potency: inactive
[3]
  Potency: 25.2 µM (active)

## N=C1N=C(N)c2cc3ccccc3cc21
[1]
  Potency: 79.6 µM (active)
[4]
  Potency: 1.78 µM (active)

## O=Cc1cc(O)ccc1Br
[1]
  Potency: 36.1 µM (active)
[5]
  Potency: 45.4 µM (active)
[3]
  Potency: inactive

## CCCCCCCC/C=C\CCCCCCCCOCCO
[1]
  Potency: 46.3 µM (active)
[5]
  Potency: 29.2 µM (active)
[3]
  Potency: 11.6 µM (active)

## CCOC(=O)O[C@H](C)OC(=O)c1ccc2c(c1)cc(C(=O)NC1CCN(C(C)C)CC1)n2Cc1cc(-c2ccc(Cl)s2)on1
[5]
  Potency: 33.2 µM (active)
[3]
  Potency: 5.91 µM (active)

## CCN1/C(=C/C=C/c2sc3ccccc3[n+]2CC)Sc2ccccc21
[2]
  activity change, negative = inhibition: -25.3% [at 15.8 µM] (inactive)
[3]
  Potency: 6.01 µM (active)

## Nc1c(Cl)cc(Cl)cc1Cl
[5]
  Potency: inactive
[2]
  Potency: inactive

## O=C(O)c1ccc(Cl)c(Cl)c1
[5]
  Potency: inactive
[2]
  Potency: inactive

## Cc1onc(-c2c(Cl)cccc2Cl)c1C(=O)N[C@@H]1C(=O)N2[C@@H]1SC(C)(C)[C@@H]2C(=O)O
[5]
  Potency: 13.8 µM (active)
[2]
  Potency: inactive

## C[n+]1cc2c3c(ccc2c2ccc4cc5c(cc4c21)OCO5)OCO3
[2]
  activity change, negative = inhibition: -0.0312% [at 15.8 µM] (inactive)

## COc1ccc(C(=O)/C(Br)=C\C(=O)O)cc1
[5]
  Potency: 25.2 µM (active)
[2]
  Potency: inactive

## CN1CCN(CCC(=O)N2c3ccccc3Sc3ccc(C(F)(F)F)cc32)CC1
[5]
  Potency: inactive
[2]
  Potency: 4.77 µM (active)

## [Cl][Au]([Cl])[Cl]
[2]
  Potency: inactive

## CN(C)[C@@H]1C(=O)C(C(N)=O)=C(O)[C@@]2(O)C(=O)C3=C(O)c4c(O)ccc(Cl)c4[C@@H](O)[C@H]3C[C@@H]12
[2]
  Potency: inactive
[3]
  Potency: inactive

## N#CC1(c2ccc(F)cc2)CCC(=O)CC1
[5]
  Potency: inactive
[2]
  Potency: inactive

## CCc1cc(Cc2cc(CC)cc(C(C)(C)C)c2O)c(O)c(C(C)(C)C)c1
[5]
  Potency: 3.17 µM (active)
[4]
  Potency: inactive
[3]
  Potency: 17.8 µM (active)

## CC(=O)SC[C@@H](Cc1ccccc1)C(=O)NCC(=O)OCc1ccccc1
[5]
  Potency: 3.47 µM (active)
[2]
  Potency: inactive

## CCc1cc(SCc2sc(-c3ccc(C(F)(F)F)cc3)nc2CN2CCN(c3ccc(OC)cc3)CC2)ccc1OCC(=O)O
[5]
  Potency: 20 µM (active)
[2]
  Potency: 4.36 µM (active)
[3]
  Potency: 11.2 µM (active)

## C[C@H](CCC(=O)O)[C@H]1CC[C@H]2[C@@H]3CC[C@@H]4C[C@H](O)CC[C@]4(C)[C@H]3CC[C@]12C
[4]
  Potency: inactive
[2]
  Potency: inactive

## CCC1=C[C@@H]2CN(C1)Cc1c([nH]c3ccccc13)[C@@](C(=O)OC)(c1cc3c(cc1OC)N(C)[C@H]1[C@@](O)(C(=O)OC)[C@H](OC(C)=O)[C@]4(CC)C=CCN5CC[C@]31[C@@H]54)C2
[4]
  Potency: inactive
[2]
  Potency: 6.74 µM (active)

## C1CCCC1
[5]
  Potency: inactive
[2]
  Potency: inactive

## OCCN(CCO)c1nc(N2CCCCC2)c2nc(N(CCO)CCO)nc(N3CCCCC3)c2n1
[2]
  Potency: inactive

## O=C1c2c(O)ccc(Nc3ccc(CCO)cc3)c2C(=O)c2c([N+](=O)[O-])ccc(O)c21
[5]
  Potency: 10 µM (active)
[3]
  Potency: 31.7 µM (active)

## CCOc1ccc2nc3cc(N)ccc3c(N)c2c1
[5]
  Potency: inactive
[2]
  Potency: inactive
[3]
  Potency: inactive

## CNCc1cc(F)ccc1Oc1ccc(Cl)c(Cl)c1
[4]
  Potency: 1 µM (active)

## CC(NN)c1ccccc1 (stereo unspecified)
[4]
  Potency: inactive
[2]
  activity change, negative = inhibition: -1.06% [at 15.8 µM] (inactive)

## CCCCCCCC(=O)[O-].CCCCCCCC(=O)[O-].[Zn+2]
[5]
  Potency: inactive
[2]
  Potency: inactive
[3]
  Potency: inactive

## CCCCCCCCCCCC(=O)NCCCN(C)C
[2]
  Potency: 13.8 µM (active)

## CC1=NC(C)OC1C (stereo unspecified)
[5]
  Potency: inactive
[3]
  Potency: 63.3 µM (active)

## CCCCCCCC/C=C/CCCCCCCC1=NCCN1CCO
[5]
  Potency: 25.2 µM (active)
[3]
  Potency: 31.7 µM (active)

## Nc1ccccc1O
[5]
  Potency: 27.9 µM (active)
[4]
  Potency: 15.7 µM (active)
[3]
  Potency: 31.3 µM (active)

## Nc1cc(C(F)(F)F)ccc1S
[5]
  Potency: 2.19 µM (active)
[2]
  Potency: inactive

## O=C1CCCCCN1SSN1CCCCCC1=O
[2]
  Potency: inactive
[3]
  Potency: inactive

## COc1cccc(N)c1
[2]
  Potency: inactive

## c1ccc(CSCc2ccccc2)cc1
[5]
  Potency: 35.5 µM (active)
[3]
  Potency: inactive

## CNc1ccc(O)cc1
[5]
  Potency: 22.4 µM (active)
[2]
  Potency: inactive

## On1ccccc1=S
[2]
  Potency: inactive

## CCOc1nc2cccc(C(=O)OC(C)OC(=O)OC3CCCCC3)c2n1Cc1ccc(-c2ccccc2-c2nn[nH]n2)cc1 (stereo unspecified)
[5]
  Potency: 10 µM (active)
[2]
  Potency: inactive

## CSc1ccc(C(=O)c2[nH]c(=O)[nH]c2C)cc1
[5]
  Potency: inactive
[3]
  Potency: inactive
